Results: the antibiotic and cytotoxicity screens of Wong et al. (2023)
The campaign covered roughly 39,000 compounds. About 3,300 (8.5%) were called active. This is one part of a sample in which actives are shown more often than they occur.

The compounds below were run on HepG2 (assay: cytotoxicity call (relative viability < 0.9)). Conditions: 10 µM.

| Structure (SMILES) | cytotoxicity call |
| --- | --- |
| NC(=O)NCc1ccccn1 | inactive |
| O=C(O)CNC(=O)c1cc2ccccc2[nH]1 | inactive |
| C[C@@H]1CN([C@H](C)CO)C(=O)CCCn2cc(nn2)CO[C@@H]1CN(C)C(=O)Nc1ccccc1C(F)(F)F | active |
| C[C@@H]1CN([C@@H](C)CO)C(=O)Cc2cc(NC(=O)c3ccncc3)ccc2O[C@H]1CN(C)Cc1ccc(Oc2ccccc2)cc1 | active |
| CC(C)NC(=O)Nc1ccc2c(c1)C(=O)N([C@H](C)CO)C[C@H](C)[C@@H](CN(C)Cc1ccc(Oc3ccccc3)cc1)O2 | inactive |
| COC(=O)[C@@H](O)c1ccccc1 | inactive |
| C[C@H]1CN([C@@H](C)CO)C(=O)c2cc(NC(=O)Nc3ccc(C(F)(F)F)cc3)ccc2O[C@@H]1CN(C)C(=O)NC1CCCCC1 | inactive |
| C[C@H](CO)N1C[C@H](C)[C@@H](CN(C)C(=O)Nc2cccc3ccccc23)Oc2ccc(NC(=O)CCC(F)(F)F)cc2CC1=O | inactive |
| NC(=O)NS(=O)(=O)c1ccc(N)cc1 | inactive |
| C[C@H]1CN([C@@H](C)CO)C(=O)c2cc(NC(=O)Nc3ccc4c(c3)OCO4)ccc2O[C@H]1CN(C)Cc1ccc(Oc2ccccc2)cc1 | inactive |
| COc1ccc(CN(C)C[C@@H]2OCCCC[C@H](C)Oc3ccc(NC(=O)NC(C)C)cc3C(=O)N([C@H](C)CO)C[C@@H]2C)cc1 | inactive |
| COc1ccc(CCNC(=O)[C@@]2(Sc3ccc(C)cc3)CC(=O)N(Cc3ccccc3C(F)(F)F)[C@@H]2c2ccc(CO)cc2I)cc1 | inactive |
| C[C@H]1CN([C@@H](C)CO)C(=O)c2cc(NC(=O)CCN3CCOCC3)ccc2O[C@@H]1CN(C)S(=O)(=O)c1cn(C)cn1 | inactive |
| C[C@H](CO)N1C[C@H](C)[C@@H](CN(C)S(=O)(=O)c2ccc3ccccc3c2)OCc2cnnn2CCCC1=O | inactive |
| CO[C@@H]1CN(C)C(=O)c2cc(NC(=O)C3CC3)ccc2OC[C@H](C)N(C(=O)C2CCOCC2)C[C@@H]1C | inactive |
| COc1ccc(C#Cc2ccc3c(c2)[C@]2(C(=O)N3)[C@H](C(=O)N3CCN(c4ncccn4)CC3)[C@H]3C(=O)O[C@H](c4ccccc4)[C@H](c4ccccc4)N3[C@@H]2c2ccc(OCCO)cc2)cc1 | inactive |
| COC12C(COC(N)=O)C3=C(C(=O)C(C)=C(N)C3=O)N1CC1NC12 (stereo unspecified) | active |
| COc1cccc2c1C(=O)c1c(O)c3c(c(O)c1C2=O)C[C@@](O)(C(C)=O)C[C@@H]3O[C@H]1C[C@H](N)[C@H](O)[C@H](C)O1 | active |
| COc1ccc([C@@H](NC(=O)C2CCN(CCOc3ccc(Cl)cc3Cl)CC2)c2ccco2)cc1 | inactive |
| C[C@@H]1CCCCO[C@@H](CN(C)C(=O)Nc2ccc(F)cc2)[C@@H](C)CN([C@@H](C)CO)C(=O)c2cc(NC(=O)NC3CCCCC3)ccc2O1 | active |
| O=C(O)c1cc(O)c2c(O)c3c(O[C@H]4O[C@H](CO)[C@@H](O)[C@H](O)[C@H]4O)cccc3c(-c3c4cc(C(=O)O)cc(O)c4c(O)c4c(O[C@H]5O[C@H](CO)[C@@H](O)[C@H](O)[C@H]5O)cccc34)c2c1 | active |
| COc1cc(OC)cc(C(=O)N(Cc2ccco2)Cc2cc3ccc(SC)cc3nc2-c2cccc(OC)c2)c1 | inactive |
| COc1ccc(-n2cc(C(=O)NO)nn2)cc1 | active |
| C[C@H](CO)N1C[C@H](C)[C@H](CN(C)Cc2ccncc2)Oc2ccc(NC(=O)c3ccncc3)cc2C1=O | inactive |

| Structure (SMILES) | cytotoxicity call |
| --- | --- |
| Cc1ccc(S[C@]2(C(=O)O)CC(=O)N(C3Cc4ccccc4C3)[C@@H]2c2ccc(CO)cc2I)cc1 | inactive |
| COc1cc(C(=O)NCCCN2CCCN(CCCNC(=O)c3cc(OC)c(OC)c(OC)c3)CC2)cc(OC)c1OC | inactive |
| C[C@H](CO)N1C[C@H](C)[C@H](CN(C)S(=O)(=O)c2cccs2)OCCCC[C@H](C)Oc2ccc(NC(=O)NC3CCCCC3)cc2C1=O | inactive |
| C[C@@H]1CN([C@H](C)CO)C(=O)c2cccc(NC(=O)c3ccncc3)c2O[C@H]1CN(C)S(=O)(=O)c1cccs1 | inactive |
| CC(C)NC(=O)Nc1cccc2c1O[C@@H](CN(C)Cc1ccc(Oc3ccccc3)cc1)[C@@H](C)CN([C@@H](C)CO)C2=O | inactive |
| Nc1ncnc2c1ncn2[C@H]1O[C@@H](CO)[C@H](O)[C@@H]1S | inactive |
| CCNC(=S)NCC1CC1 | inactive |
| CC(=O)NCC(=O)N1Cc2nccn2C[C@H](Cn2nc(C)nc2C)C1 | inactive |
| O=c1[nH]cc(S(=O)(=O)N2CCN(c3ccccc3F)CC2)c(=O)[nH]1 | inactive |
| Cn1c(=O)n2n(c1=O)[C@H](C1CC1)C=C1CN3[C@@H]([C@H](Cc4ccccc4)OC(=O)[C@@H]3Cc3ccc(N=[N+]=[N-])cc3)[C@@H]12 | inactive |
| COc1ccccc1CNC(=O)C[C@H]1C[C@H]2c3cc(NS(=O)(=O)c4ccc(F)cc4)ccc3O[C@H]2[C@@H](CO)O1 | inactive |
| C[C@@H]1CN([C@@H](C)CO)C(=O)c2cccc(NC(=O)c3ccc(-c4nccs4)cc3)c2O[C@@H]1CN(C)Cc1ccc(Oc2ccccc2)cc1 | inactive |
| C[C@H](CO)N1C[C@H](C)[C@H](CN(C)Cc2ccc(-c3ccccc3)cc2)Oc2ccc(NS(=O)(=O)c3ccccc3)cc2CC1=O | active |
| COc1ccc(S(=O)(=O)N(C)C[C@@H]2Oc3cc(Br)ccc3S(=O)(=O)N([C@H](C)CO)C[C@@H]2C)cc1 | inactive |
| COCC(=O)Nc1ccc2c(c1)C(=O)N(C)[C@@H]1CC[C@H](CC(=O)NCc3ccccc3Cl)O[C@@H]1CO2 | inactive |
| C[C@H]1CN([C@@H](C)CO)C(=O)c2cc(NC(=O)CCN3CCOCC3)ccc2O[C@@H]1CN(C)C(=O)Nc1ccc2c(c1)OCO2 | inactive |
| FC(F)Oc1cccc2cccnc12 | inactive |
| COCC#Cc1cnc2c(c1)C(=O)N([C@@H](C)CO)C[C@@H](C)[C@@H](CN(C)C(=O)Nc1ccc(OC)cc1)O2 | inactive |
| C[C@@H]1CCCCO[C@@H](CN(C)S(=O)(=O)c2ccc(F)cc2)[C@H](C)CN([C@H](C)CO)C(=O)c2cc(NC(=O)C3CCCCC3)ccc2O1 | active |
| C[C@H](CO)N1C[C@H](C)[C@H](CN(C)C(=O)Nc2ccc3c(c2)OCO3)Oc2ccc(NC(=O)c3ccncc3)cc2CC1=O | inactive |
| CO[C@H]1CN(C)C(=O)c2cc(NS(C)(=O)=O)ccc2OC[C@H](C)N(S(C)(=O)=O)C[C@H]1C | inactive |
| Cn1c(=O)c2c(nc(N3CCCCC3)n2CCN)n(C)c1=O | inactive |
| C[C@H]1CCCCO[C@H](CN(C)C(=O)Cc2ccccc2)[C@@H](C)CN([C@@H](C)CO)C(=O)c2cc(NC(=O)Nc3ccc4c(c3)OCO4)ccc2O1 | inactive |
| COC(=O)c1c(C(=O)OC)c2n(c(=O)c1-c1ccccc1)[C@@H]1c3ccccc3O[C@@](COCc3ccc(OC)cc3)([C@@H]1CO[Si](C)(C)C(C)(C)C)N2C | inactive |

| Structure (SMILES) | cytotoxicity call |
| --- | --- |
| CS(=O)(=O)N1C[C@H](O)COC[C@H]2O[C@@H](CC(=O)NCc3ccccc3)CC[C@@H]21 | inactive |
| C[C@@H]1CN([C@@H](C)CO)C(=O)c2cc(NC(=O)CCN3CCOCC3)ccc2O[C@@H]1CN(C)C(=O)Nc1ccc2c(c1)OCO2 | active |
| O=c1cc[nH]c(=S)[nH]1 | inactive |
| O=C1c2ccccc2[C@](Cc2ccccc2I)(C(=O)NCc2ccccc2)[C@H](c2ccc(CO)cc2)N1Cc1ccccc1C(F)(F)F | inactive |
| C[C@H](CO)N1C[C@H](C)[C@@H](CN(C)Cc2ccccc2)OCc2ccccc2-c2c(n(C)c3ccccc23)C1=O | active |
| COc1ccc2c3c([nH]c2c1)[C@H](CO)N(C[C@]13CCN(CCc2ccccc2)CC1)C(=O)CN1CCOCC1 | inactive |
| C[C@H](CO)N1C[C@H](C)[C@@H](CN(C)C(=O)Nc2ccc(C(F)(F)F)cc2)OCCCC[C@H](C)Oc2ccc(NS(=O)(=O)c3ccc(F)cc3)cc2C1=O | inactive |
| Nc1ccc(O)cc1 | active |
| CO[C@H]1CN(C)C(=O)c2ccc(NS(=O)(=O)c3ccccc3)cc2OC[C@H](C)N(C(=O)NC(C)C)C[C@@H]1C | inactive |
| Cc1noc(C)c1NC(=O)N(C)C[C@@H]1Oc2ccc(NC(=O)CCN3CCOCC3)cc2CC(=O)N([C@H](C)CO)C[C@@H]1C | inactive |
| COc1ccc2c3c(n(c2c1)C)[C@@H](CO)N(Cc1cc(cc(c1)OC)OC)C[C@]13CN(C1)C(=O)CN1CCOCC1 | inactive |
| C[C@@H]1CN([C@H](C)CO)C(=O)Cc2cc(NC(=O)Nc3ccc(C(F)(F)F)cc3)ccc2O[C@@H]1CN(C)Cc1ccc(C(=O)O)cc1 | inactive |
| C[C@@H]1CCCCO[C@H](CN(C)C(=O)Nc2ccccc2)[C@H](C)CN([C@@H](C)CO)C(=O)c2cc(NC(=O)Nc3ccc(C(F)(F)F)cc3)ccc2O1 | inactive |
| Nc1cc(=O)nc(N)[nH]1 | inactive |
| Cc1ccc(S(=O)(=O)Nc2ccc3c(c2)C(=O)N([C@@H](C)CO)C[C@@H](C)[C@H](CN(C)S(=O)(=O)c2cn(C)cn2)O3)cc1 | inactive |
| C[C@@H]1CCCCO[C@H](CN(C)S(=O)(=O)c2ccccc2)[C@H](C)CN([C@@H](C)CO)C(=O)c2cc(NC(=O)Nc3ccccc3)ccc2O1 | inactive |
| C[C@H](CO)N1C[C@H](C)[C@@H](CN(C)Cc2ccccc2)OCCCC[C@H](C)Oc2ccc(NS(=O)(=O)c3cccs3)cc2C1=O | inactive |
| C[C@@H]1CCCCO[C@H](CN(C)Cc2ccc(C(F)(F)F)cc2)[C@@H](C)CN([C@@H](C)CO)C(=O)c2cc(NC(=O)Cc3ccccc3)ccc2O1 | inactive |
| C[C@@H]1CN([C@H](C)CO)C(=O)c2cc(NC(=O)Cc3ccccc3)ccc2O[C@@H](C)CCCCO[C@H]1CN(C)Cc1ccc(Cl)c(Cl)c1 | active |
| C[C@@H]1CN([C@H](C)CO)C(=O)c2cc(Br)cnc2O[C@H]1CN(C)C(=O)Nc1ccccc1F | inactive |
| C[C@H](CO)N1C[C@H](C)[C@H](CN(C)C(=O)c2cnccn2)Oc2ncc(/C=C/c3ccccc3)cc2C1=O | inactive |
| C[N+](C)(C)CCCC[C@@H]1NC(=O)[C@H]2C[C@@H](C(=O)NCc3ccc(F)cc3)[C@@H](c3ccc(O)cc3)N2C1=O | inactive |
| CCCCCCCCCCCCCCCC[N+](C)(C)Cc1ccccc1.[Cl-] | active |
